Hits are enriched below; roughly 21% of the tested compounds scored in any of these assays.
Pf growth 48h: Primary qHTS for delayed death inhibitors of the malarial parasite plastid, 48 hour incubation | actives 5.9% (n = 310,000) | Potency, µM (titrated, usually from 28.7 µM), without a hit: at the highest dose activity change, negative = inhibition, actives largely listed as inhibitors | P. falciparum luciferase growth in erythrocytes, 48 h | AID 504832, 2011; also: potency is read from the fitted curve at half-maximal effect; % is scaled to controls: 0 for no effect and ±100 for the full control effect
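Here the parasites carry a stable luciferase gene and grow inside erythrocytes in Albumax-based RPMI medium with compound for one erythrocytic cycle. Activity is scored as loss of luminescent signal.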
Sm TGR inh: qHTS Assay for the Inhibitors of Schistosoma Mansoni Peroxiredoxins | Schistosoma mansoni thioredoxin glutathione reductase (TGR), Q962Y6 | purified TGR, DTNB reduction, TNB absorbance 405 nm | Potency, µM (titrated, usually from 114 µM), without a hit: at the top dose activity change, negative = inhibition, hits mostly inhibitors | actives 3% (n = 360,000) | AID 485364, 2010; also: potency is read from the fitted curve at half-maximal effect; % is scaled to controls: 0 for no effect and ±100 for the full control effect; nearly all actives have a fitted effect of over 60% in size
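TGR 20 nM + NADPH 100 uM (dispensed conc.), cpd preinc 15 min RT; start with NADPH (500 uM addition) then DTNB (15 mM addition). Kinetic TNB absorbance, 405 nm filter. Four-parameter Hill fit across titration.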
Shiga inhibitor: A qHTS for Small Molecule Inhibitors of Shiga Toxin | Vero cells, Shiga toxin protein synthesis inhibition reporter | inhibition, % at 38.7 µM | actives 9.2% (n = 290,000); in the data active = inhibition mostly above about 28%, no sharp cut-off; inactive = mostly below about 43%; also: 0% is about no effect
Cycloheximide cs: Cycloheximide Counterscreen for Small Molecule Inhibitors of Shiga Toxin | cell reporter, cycloheximide protein synthesis inhibition counterscreen | AID 2314, 2010 | actives 12% (n = 300,000) | max response, %; in the data active = max response mostly above about 13%, no sharp cut-off; inactive = mostly below about 14%; also: read at 38.3 µM for the half of the compounds with a filed dose; 0% is about no effect
NS1 function inh: qHTS Assay for Inhibitors of Influenza NS1 Protein Function; Potency, µM (doses to about 46.1 µM), for the others: at the top dose activity, positive = more growth; actives 0.4% (n = 270,000); calls by dose curve; also: potency is read from the fitted curve at half-maximal effect; actives are rising curves; nearly all actives have a fitted effect of over 50% in size
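A cell-based growth assay was used: compounds that relieve NS1-induced slow growth of budding yeast raise OD600. Assay medium was yeast nitrogen base with ammonium sulphate and -URA supplement, pH 6.0, with 2% galactose.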
Pf growth 96h: Primary qHTS for delayed death inhibitors of the malarial parasite plastid, 96 hour incubation; P. falciparum luciferase reporter growth, 96 h; Potency, µM (titrated, usually from 28.7 µM), for inactives: at the highest dose activity change, negative = inhibition, actives largely listed as inhibitors; AID 504834, 2011; actives 6.9% (n = 320,000); also: potency is read from the fitted curve at half-maximal effect; % is scaled to controls: 0 for no effect and ±100 for the full control effect
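P. falciparum expressing integrated firefly luciferase grown in erythrocytes (2% hematocrit, 0.05% parasitemia final) with compounds for 96 hours at 37 C, 5% CO2. Growth inhibition read as loss of luminescence after adding luciferase detection reagent.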
Active calls of the source: *; ? = inconclusive; · = not tested or not shown; [ ] = dose if it differs, or a comment. Unless noted, calls follow the shape of the dose curve; as a rule, active = well fitted curve in the direction sought with a large enough effect; inconclusive = small, poorly fitted or top-dose-only effect, or another doubt; inactive = no such curve, though single readings can be large; an effect the other way counts as inactive or inconclusive.

SMILES	Pf growth 48h	Sm TGR inh	Shiga inhibitor	Cycloheximide cs	NS1 function inh	Pf growth 96h
CC(/C=C/c1ccco1)=N\NC(=O)c1cccc(Cl)c1	?	-34.2%	29.2	34.8*	-1.6%	?
COc1cc(C)c(C(=O)CSc2nnc(CNC(=O)c3ccco3)n2C)cc1C	?	1.5%	-9.1	-4.5	?	?
COc1cccc(NC(=O)Nc2nnc(N3C(C)CCCC3C)s2)c1 (centres undefined)	13.1µM*	-6.3%	23.5	11.0	-3.6%	?
Cc1cc(NC(=O)COc2ccc(C(C)(C)C)cc2)no1	16.7%	3.3%	49.8*	31.7*	-7.2%	27.7%
Cc1nn(-c2nnc(NCc3ccccc3)nn2)c(C)c1Br	0.586µM*	-27.6%	17.0	11.0	-36.2%	0.329µM*
Cc1ccc(C(=O)Nc2ccc3c(c2)OCO3)cc1S(=O)(=O)N1CCOCC1	-24.5%	1.7%	106.6*	29.4*	1.1%	?
Cc1ccc(NC(=O)c2c(C)oc3c2C2=NCCN2C=N3)cc1F	·	-7.8%	·	·	·	·
O=C(CSc1ncn[nH]1)NCc1ccccc1Cl	29.6%	-5.5%	5.0	10.7	-16.1%	21.1%
OCCSc1ncnc2c1oc1ccccc12	6.5%	3.2%	63.1*	21.8*	-11.6%	?
O=[N+]([O-])c1ccccc1N/N=C\c1ccccc1Cl	207.9%	1.8%	41.5*	26.1*	2.9%	306.6%
CC(Oc1ccc(Cl)cc1)C(=O)Nc1ccc(S(=O)(=O)N2CCOCC2)cc1 (centres undefined)	13.1µM*	2.9%	-3.5	-8.0	-4.9%	8.4%
COc1cccc(NC(=O)NCCc2ccc(Cl)cc2)c1	?	-3.3%	53.7	24.3*	-6.5%	-12.7%
CCOC(=O)c1cc(-c2ccc(C)cc2)n(CCC(=O)Nc2cc(Cl)ccc2C)c1C	·	0.2%	·	·	·	·
O=C(OCC(=O)N1CCOCC1)c1cccc(F)c1	98.0%	-1.7%	93.6*	47.9*	3.3%	101.4%
COc1ccc(C(CC(=O)Nc2ccc(OC)c(OC)c2)N2Cc3ccccc3C2=O)cc1 (centres undefined)	·	11.9%	·	·	·	·
Cc1c(OCC(=O)C(C)(C)C)ccc2c3c(c(=O)oc12)CCCC3	?	10.3%	·	-1.0	9.9%	?
CCOc1cccc(C(=O)N(Cc2ccc(F)cc2)Cc2ccco2)c1	·	1.0%	·	·	·	·
O=S(=O)(c1ccccc1)[C@@]1(c2ccccc2)C[C@@H]2ON=C(c3cccc(Br)c3)[C@@H]2C1	11.7µM*	-9.7%	·	·	·	?
COC(=O)c1sc(-c2ccccc2)cc1NC(=O)c1ccccc1	26.5%	-5.7%	-7.6	-1.0	-13.6%	32.9%
COc1ccc(CCNS(=O)(=O)c2cc(C(=O)O)c(Cl)cc2Cl)cc1	-30.6%[1.15 µM]	2.4%	6.2	-6.1	5.2%	-40.0%[1.15 µM]
CC(=O)Cc1nsc(Nc2ccc(Cl)cc2)n1	93.8%	·	86.0*	61.2*	4.2%	29.7%
Cc1ccc(C2(C)NC(=O)N(CC(=O)NC3CCCCC3)C2=O)cc1 (centres undefined)	44.2%	4.4%	·	·	·	?
O=C(CSc1nnc(COc2ccccc2)n1Cc1ccco1)Nc1ccc2c(c1)OCCO2	-5.8%	-9.4%	-5.6	-1.1	-44.0%	8.5%
CC(C)(C)CC(=O)Nc1cc2c3c(c1)CCC(=O)N3CCC2	-6.8%	-3.6%	-5.3	-3.1	-0.7%	25.8%
Cc1cc(Cl)ccc1OCC(=O)Nc1nc(N)nc(N)n1	·	·	·	·	-4.1%	·
SMILES	Pf growth 48h	Sm TGR inh	Shiga inhibitor	Cycloheximide cs	NS1 function inh	Pf growth 96h
O=C(N/N=C/c1cccc([N+](=O)[O-])c1)c1ccccc1-n1cccc1	-11.7%	0.1%	27.9*	3.9	·	-0.1%
COc1ccc(C(C(=O)NCC2CCCO2)N(C(=O)CNC(=O)c2cccs2)c2ccc(C)cc2)cc1OC (centres undefined)	10.4µM*	5.8%	-6.0	-1.3	-6.2%	-3.9%
O=C(NCC(c1cccs1)N1CCOCC1)C1CCN(S(=O)(=O)c2ccccc2C(F)(F)F)CC1 (centres undefined)	?	-17.7%	-7.8	-0.4	-8.4%	?
CCOC(=O)C1CN(S(C)(=O)=O)c2cc(CC(=O)OC)ccc2O1 (centres undefined)	?	0.2%	-3.8	8.7	·	?
COc1ccc(Cn2c(O)c(C=Nc3ccc(O)cc3)c3ccccc3c2=O)cc1	-23.1%	-18.6%	-2.9	7.4	?	11.7µM*
Cc1cc2oc(=O)cc(CN3CCOCC3)c2cc1O	18.4%	-3.3%	-2.9	-1.6	1.1%	22.1%
CC(=O)c1cc2c(cc1N/C(=N/S(=O)(=O)c1ccc(Cl)cc1)c1ccc(F)cc1)OCO2	·	-9.5%	·	·	·	·
COc1ccc(CNc2cccc3[nH]c(C(F)(F)F)nc23)cc1OC	1.47µM*	20µM*	-8.6	-4.6	?	-10.6%
O=C(OCc1ccc([N+](=O)[O-])cc1)c1cc(S(=O)(=O)N2CCCCC2)ccc1N1CCOCC1	?	?	·	·	·	10.4µM*
COc1ccccc1OC(C)C(=O)Nc1cccc(-c2nc3ccccc3o2)c1 (centres undefined)	·	7.5%	·	·	·	·
O=C(c1cnsn1)N1CCC(CO)(Cc2cccc(F)c2)CC1	32.6%	0.7%	67.2*	53.8*	-4.9%	?
Cc1ccc(Cn2ccn(CC(=O)Nc3c(C)cc(C)cc3C)c(=O)c2=O)cc1	·	-5.1%	·	·	·	·
O=C1CC(c2ccc3c(c2)OCCO3)Oc2ccc([N+](=O)[O-])cc21 (centres undefined)	111.5%	89.1µM*	88.4*	45.9*	-3.8%	447.8%
CC(Oc1ccccc1Cl)C(=O)Nc1ccc(S(=O)(=O)N2CCCC2)cc1 (centres undefined)	13.1µM*	-1.2%	·	·	·	23.7%
Cc1ccc(S(=O)(=O)CCc2nc3ccccc3[nH]2)cc1C	?	-2.1%	5.8	0.2	·	?
COc1ccc(-c2cn3cccnc3n2)cc1NC(=O)c1ccc(Br)o1	-9.3%	20.8%	4.5	11.9	-45.7%	10.4µM*
COc1ccc(NC(=O)Nc2ccc3c(c2)CCC3)c(OC)c1	30.4%	4.6%	29.7	8.8	6.0%	6.2%
CCN(C(=O)c1ccc(N2CC3CC(C2)c2cccc(=O)n2C3)c(NC(=O)c2ccncc2)c1)c1cccc(C)c1 (centres undefined)	?	-15.8%	-8.1	-2.0	6.3%	-0.4%

Bioassay records: PubChem, National Center for Advancing Translational Sciences (NCATS)
